Rows were chosen to be rich in hits. Some 1.2% of all compounds tested hit in one or more screens of this group.
TcdB GH inh = inhibitors of Clostridioides difficile toxin B glycohydrolase; P18177; TcdB glycohydrolase enzymatic assay, plate reader; inhibition, % at 9.99 µM; 350,000 compounds, 0.24% hits; AID 652162; in the data active means inhibition above about 10%
Vc quorum ag-1 = quorum light induction in luxS cqsA deficient V. cholerae. V. cholerae BH1578 lux reporter, luminescence, 6 h. activation, % at 18.7 µM. 350,000 compounds, 0.16% hits. AID 588436; in the data active means activation mostly above about 9.7%, no sharp cut-off; inconclusive means no clear call, values can overlap the other calls; inactive means mostly below about 3.7%
Yp Topo-I inh = inhibitors of Yersinia pestis topoisomerase I. Y. pestis Topo-I cleavage product accumulation, plate reader. activity, % at 10 µM. 360,000 compounds, 0.064% hits; in the data active means activity above about 50%, passing the limit was not always enough; inconclusive means no clear call, values can overlap the other calls
PfHsp40 yeast = restores yeast growth despite PfHsp40 toxicity. S. cerevisiae expressing PfHsp40, growth rescue, ATP luminescence. growth rescue, % at 12.5 µM. 340,000 compounds, 0.68% hits. AID 504582; in the data active means growth rescue above about 28%, passing the limit was not always enough; inconclusive means no clear call, values can overlap the other calls;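 further: yeast W303a lacking pdr1 and pdr3 grown in galactose medium; growth measured after three days at 30 °C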
DUSP3 inh = inhibitors of human VHR1 phosphatase (DUSP3); P51452; recombinant VHR phosphatase, pNPP absorbance; inhibition, % at 13.3 µM; 290,000 compounds, 0.52% hits; in the data active means inhibition above about 50%
Target sequence (P51452 whole entry, looked up): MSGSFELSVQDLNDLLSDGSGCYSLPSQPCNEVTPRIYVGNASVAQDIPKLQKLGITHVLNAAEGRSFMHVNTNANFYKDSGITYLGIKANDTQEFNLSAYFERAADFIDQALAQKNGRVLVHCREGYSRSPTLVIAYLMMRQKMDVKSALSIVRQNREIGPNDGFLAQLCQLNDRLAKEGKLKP
BioA inh = BioA (M. tuberculosis) enzyme inhibition | purified M. tuberculosis BioA enzyme, plate reader | inhibition, % at 9.99 µM | 360,000 compounds, 0.096% hits | AID 602481; in the data active means inhibition above about 40%; inconclusive means no clear call, values can overlap the other calls
Vc quorum ag-2 = quorum light induction in BH1578 reporter strain. shares compounds with Vc quorum ag-1. 620 tested, under 10 active. V. cholerae BH1578 lux reporter, luminescence, 6 h. activation, % at 50 µM. AID 602243; call rule not given here
HeLa 24h tox = kills HeLa cells within 24 hours | 25 tested, under 10 active | HeLa viability, CellTiter-Glo ATP luminescence | shares compounds with Vc quorum ag-1 | activity change, negative = cytotoxicity, % at 35 µM;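 active means signal drop with fitted half-maximal concentration at or below twice the highest valid dose; inconclusive means flat curve with 30 to 70% loss, or poor fit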
* hit, by the source's call; i = inactive; ? = inconclusive; . = no result shown; + = active, no number.

SMILES	TcdB GH inh	Vc quorum ag-1	Yp Topo-I inh	PfHsp40 yeast	DUSP3 inh	BioA inh	Vc quorum ag-2	others
O=c1ncn(-c2cccc(Cl)c2)c2ccccc12	0	+	-8	0	.	.	619	HeLa 24h tox=0
COc1ccc(NC(=O)NNC(=O)CCc2ccc(O)c(O)c2)cc1OC	-12	0	4	-1	31	-2	.
Cc1ccc(S(=O)(=O)NCCC(=O)OCC(=O)N(Cc2ccccc2)C(C)(C)C)cc1C	1	12	26	1	.	1	0
Cc1ccc(C(=O)OCC(=O)NC2CCCC2)cc1	1	.	2	0	-15	0	i	HeLa 24h tox=11
O=C(COC(=O)CCC(=O)c1ccc(F)cc1)NC1CCCCC1	0	.	9	-1	.	.	.
CC(=O)c1c(N2CCC(C(N)=O)CC2)nc(=S)n(-c2ccccc2)c1C	.	7	-10	1	17	1	0
COc1ccc(C#Cc2ccc([C@H]3[C@H]4CN(S(=O)(=O)c5cn(C)cn5)CCCCN4[C@H]3CO)cc2)cc1	1	.	.	.	.	0	.
Cc1ccc(-c2cc(C(=O)N3N=C(C(F)F)CC3(O)C(F)F)c3ccccc3n2)cc1C (stereo not drawn)	.	12	0	0	6	0	0
O=C(Nc1cccc(-c2ccc(N3CCOCC3)nn2)c1)c1ccc([N+](=O)[O-])cc1	1	14	-8	1	.	-1	0
CN(CC(=O)Nc1ccccc1Cl)C(=O)c1cccc(-n2cccc2)c1	0	14	-1	1	.	0	0
CCCNC(=O)N1CC2(CN(CC3CCCC3)C2)c2c(n(C)c3cc(OC)ccc23)[C@H]1CO	-1	.	.	.	.	.	.
COC(=O)c1c(-c2ccc(Br)cc2)noc1N	.	17*	5	3	28	-1	10
CN(C)C(=O)c1c(NC(=O)c2ccccc2)sc2c1CCC2	1	0	4	-1	21	-1	.
CO[C@H]1CN(C)C(=O)c2ccc(NC(=O)c3cc(C)on3)cc2OC[C@H](C)NC[C@H]1C	1	.	.	.	.	-1	.
O=C(Oc1ccc2ccc(OC(=O)N3CCOCC3)cc2c1)N1CCOCC1	.	17*	3	-1	-1	-2	11
C=CCN1C(=O)c2ccc(C(=O)N(CC)CC(=O)Nc3cc(Cl)ccc3C)cc2C1=O	0	15*	9	0	.	-1	0
CCn1c(=O)c(-c2ccccc2)c(O)c2ccccc21	.	0	-2	0	15	-1	.
COc1ccc(-c2nnc(NC(=O)C3CCCN3S(=O)(=O)c3cccs3)o2)cc1 (stereo not drawn)	0	i	1	0	.	0	.
Cc1cc(C(=O)OCC(=O)Nc2ccccc2F)c(C)o1	.	57*	-3	-1	25	0	15
COc1ccc(S(=O)(=O)N2CCCC(C(=O)NCc3ccncc3)C2)cc1 (stereo not drawn)	.	32*	-7	0	10	0	0
CCC(C(=O)NCC1CCCO1)N(C(=O)CNS(=O)(=O)c1ccccc1)c1ccc(F)cc1 (stereo not drawn)	-1	-1	-14	-2	7	-3	.
Cn1c(SCc2cnc(-c3ccccc3)s2)nnc1C1COc2ccccc2O1 (stereo not drawn)	.	27*	17	2	-11	0	31
COc1cc(/C=C/c2nc(N)nc(-c3ccccc3O)n2)cc(OC)c1OC	.	0	8	-2	5	.	.
C=CC[C@H](CC(=O)N(CCO)Cc1ccccc1)C(=O)NC[C@H](OC(=O)[C@@H](CC=C)CC(=O)OC(C)(C)C)c1ccccc1	1	0	18	5	.	-2	.
O=C(CN1C(=O)CSC1=O)NC1CCCCC1	.	17*	2	0	9	0	3
SMILES	TcdB GH inh	Vc quorum ag-1	Yp Topo-I inh	PfHsp40 yeast	DUSP3 inh	BioA inh	Vc quorum ag-2	others
COc1ccc(S(=O)(=O)Nc2ccc(S(=O)(=O)N3CCOCC3)cc2)cc1C	.	18*	-2	1	-22	0	0
CCOC(=O)CC(=O)Nc1nnc(C(C)C)s1	.	17*	-1	1	4	0	0
CO[C@@H]1CN(C)C(=O)c2ccc(NC(=O)CC(F)(F)F)cc2OC[C@@H](C)N(C(=O)C2CCOCC2)C[C@@H]1C	-1	.	.	.	.	.	.
CN(CC(=O)NCCN1CCOCC1)S(=O)(=O)c1ccc(Cl)cc1	3	37*	-4	-1	.	0	1
CC(C)c1ccc(OCC(=O)NC2CCCC2)cc1	1	.	8	1	-2	0	i
Cc1ccc(OCCC(=O)OCC(=O)Nc2ccc3c(c2)OCO3)cc1	1	14	0	0	.	-1	0
Cc1ccc2nc(NC(=O)CCNS(=O)(=O)c3cccs3)sc2c1	.	0	8	0	14	-2	.
O=c1cc(CO)oc(C(Nc2ccccn2)c2cccc(F)c2)c1O (stereo not drawn)	-7	0	6	-1	19	-1	.
O=C(Nc1ccccc1)ON=C1c2ccccc2-c2ccccc21	2	7	-2	5	27	.	.
COc1cc2c(cc1OC)C(c1ccc(C)cc1)NC(=O)C2 (stereo not drawn)	-4	100*	3	5	-11	0	1
CCOC(=O)c1c(C)[nH]c(C(=O)COC(=O)C2(C)CC2(Cl)Cl)c1C (stereo not drawn)	.	12	1	-1	8	-1	0
O=C(Nc1cccc(C(F)(F)F)c1)c1cccnc1NCCO	2	0	-6	-1	11	2	.
C=CCn1c(NCc2ccccc2)nc2ccccc21	.	17*	-3	0	31	-1	0
CCCCN(C)CCNC(=O)c1ccc2c(c1)NC(=O)C(N1CCCCC1)S2 (stereo not drawn)	.	17*	2	0	24	0	0
COc1ccc(OCC(=O)Nc2ccccc2OC)cc1	0	29*	2	-1	-1	1	175
Cc1cccn2c(=O)c3cc(C(=O)NC4CCCCC4)c(=N)n(CCN4CCOCC4)c3nc12	1	0	11	-1	13	.	.
COc1cc2c(cc1OC)C(c1ccccc1)NCC2 (stereo not drawn)	-1	i	-5	2	2	0	.
Clc1cccc(-c2cc3nc4c(c(N5CCNCC5)n3n2)CCCC4)c1	.	.	.	.	-9	.	.
O=C(Nc1nc(-c2ccccn2)cs1)c1cc(Cl)ccc1[N+](=O)[O-]	1	0	-9	0	24	.	.
CC(=O)/C(C#N)=C1\NC(=O)C(Cc2cc(Cl)ccc2Cl)S1 (stereo not drawn)	-1	-1	1	0	-5	0	.
CC[C@@]1(C(=O)OC)N[C@H](CN(C)S(=O)(=O)c2ccc(F)cc2)[C@@H]2C(=O)N(C)C(=O)[C@@H]21	1	-1	-1	1	.	-2	.
CC(=O)N1CCN(C(=S)c2ccc(Cl)cc2)CC1	.	0	1	-1	0	.	.
CCOC(=O)N1CCN(C(=S)NCCOC)CC1	.	12	5	0	18	-2	0
CCC(=O)Nc1nc2ccccc2n1CCN1CCOCC1	.	i	2	8	15	0	.
